Laboratory results from PubChem BioAssay AID1159580 (chemical genetic matrix, 2015).
The whole screen tested about 5,500 compounds, of which about 2,000 (36%) were called active. Inconclusive results (about 18%) are left out. No stated cut-off is given here; in the data, active means normalized growth mostly below about 0.91 (no sharp cut-off); inconclusive means no clear call, values can overlap the other calls; inactive means mostly above about 0.92. Some of the results follow.

Assay: chemical genetic growth profiling, strain panel (AID 1159580);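 further: tested at 20 µM; growth read once vehicle control cultures reached saturation at 30 °C; 1 = growth at the plate median or of vehicle wells; lower values mean less growth of the strain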
Details: growth OD

Measured: normalized growth

CC(=O)O[C@H]1C[C@@H](O)C(C)(C)C2C[C@@H](OC(C)=O)[C@]3(C)C(CC[C@@]4(C)[C@H](c5ccoc5)OC(=O)C5OC543)[C@]21C (stereo partly specified)
inactive: S. cerevisiae deletion strains, locus YJL187C, strain SWE1, hits give low values 0.996 | S. cerevisiae deletion strains, locus YJR066W, strain TOR1, hits give low values 0.928 | S. cerevisiae deletion strains, locus YKL009W, strain mrt4, hits give low values 0.954 | S. cerevisiae deletion strains, locus YKL068W, hits give low values 0.976 | S. cerevisiae deletion strains, locus YKL085W, strain MDH1 (second series), hits give low values 0.974 | S. cerevisiae deletion strains, locus YKL085W, strain MDH1, hits give low values 0.974 | S. cerevisiae deletion strains, locus YKL160W, strain elf1, hits give low values 1.01 | S. cerevisiae deletion strains, locus YKR001C, strain vps1, hits give low values 0.983 | S. cerevisiae deletion strains, locus YKR026C, strain gcn3, hits give low values 1.01 | S. cerevisiae deletion strains, locus YKR091W, strain srl3, hits give low values 1.01 | S. cerevisiae deletion strains, locus YLL001W, strain dnm1, hits give low values 0.998 | S. cerevisiae deletion strains, locus YLL026W, hits give low values 1.01 | S. cerevisiae deletion strains, locus YLL041C, strain sdh2, hits give low values 0.999 | S. cerevisiae deletion strains, locus YLR027C, strain aat2, hits give low values 1.01 | S. cerevisiae deletion strains, locus YLR039C, strain RIC1, hits give low values 1.04 | S. cerevisiae deletion strains, locus YLR058C, strain SHM2, hits give low values 0.967 | S. cerevisiae deletion strains, locus YLR102C, strain apc9, hits give low values 0.984 | S. cerevisiae deletion strains, locus YLR113W, strain HOG1, hits give low values 1.02 | S. cerevisiae deletion strains, locus YLR221C, strain rsa3, hits give low values 1.01 | S. cerevisiae deletion strains, locus YLR258W, strain gsy2, hits give low values 1 | S. cerevisiae deletion strains, locus YLR262C, strain YPT6 (second series), hits give low values 1.01 | S. cerevisiae deletion strains, locus YLR262C, strain YPT6, hits give low values 1.02 | S. cerevisiae deletion strains, locus YLR268W, strain sec22, hits give low values 0.977 | S. cerevisiae deletion strains, locus YLR320W, strain mms22, hits give low values 1.02 | S. cerevisiae deletion strains, locus YLR330W, strain CHS5, hits give low values 0.992 | S. cerevisiae deletion strains, locus YLR342W, strain FKS1 (second series), hits give low values 0.988 | S. cerevisiae deletion strains, locus YLR342W, strain FKS1, hits give low values 1.01 | S. cerevisiae deletion strains, locus YLR357W, strain rsc2, hits give low values 1.04 | S. cerevisiae deletion strains, locus YLR370C, strain arc18, hits give low values 0.999 | S. cerevisiae deletion strains, locus YLR371W, strain rom2, hits give low values 0.988 | S. cerevisiae deletion strains, locus YLR384C, strain iki3, hits give low values 0.999 | S. cerevisiae deletion strains, locus YLR418C, strain cdc73, hits give low values 0.979 | S. cerevisiae deletion strains, locus YML016C, strain PPZ1, hits give low values 0.975 | S. cerevisiae deletion strains, locus YML032C, strain rad52, hits give low values 0.991 | S. cerevisiae deletion strains, locus YML120C, strain ndi1, hits give low values 1.01 | S. cerevisiae deletion strains, locus YML124C, strain tub3, hits give low values 0.986 | S. cerevisiae deletion strains, locus YMR058W, strain fet3, hits give low values 1.01 | S. cerevisiae deletion strains, locus YMR078C, strain ctf18, hits give low values 0.988 | S. cerevisiae deletion strains, locus YMR125W, strain sto1, hits give low values 1 | S. cerevisiae deletion strains, locus YMR129W, hits give low values 1.03 | S. cerevisiae deletion strains, locus YMR205C, strain PFK2, hits give low values 1.01 | S. cerevisiae deletion strains, locus YMR223W, strain ubp8, hits give low values 0.991 | S. cerevisiae deletion strains, locus YMR231W, strain pep5, hits give low values 0.988 | S. cerevisiae deletion strains, locus YMR307W, strain GAS1, hits give low values 0.964 | S. cerevisiae deletion strains, locus YNL067W, strain RPL9B, hits give low values 1.02 | S. cerevisiae deletion strains, locus YNL071W, strain lat1, hits give low values 1 | S. cerevisiae deletion strains, locus YNL183C, strain NPR1, hits give low values 0.946 | S. cerevisiae deletion strains, locus YNL209W, strain ssb2, hits give low values 0.995 | S. cerevisiae deletion strains, locus YNL233W, strain BNI4, hits give low values 1 | S. cerevisiae deletion strains, locus YNL248C, strain rpa49, hits give low values 1 | S. cerevisiae deletion strains, locus YNL250W, strain rad50, hits give low values 1.02 | S. cerevisiae deletion strains, locus YNL271C, strain bni1, hits give low values 0.989 | S. cerevisiae deletion strains, locus YNL298W, strain CLA4, hits give low values 0.992 | S. cerevisiae deletion strains, locus YNL307C, strain MCK1, hits give low values 0.995 | S. cerevisiae deletion strains, locus YNL322C, strain KRE1 (second series), hits give low values 1.02 | S. cerevisiae deletion strains, locus YNR049C, strain mso1, hits give low values 0.999 | S. cerevisiae deletion strains, locus YNR052C, strain pop2, hits give low values 0.987 | S. cerevisiae deletion strains, locus YOL006C, strain TOP1, hits give low values 0.989 | S. cerevisiae deletion strains, locus YOL012C, strain htz1 0.76 | S. cerevisiae deletion strains, locus YOL147C, strain pex11, hits give low values 0.99 | S. cerevisiae deletion strains, locus YOR001W, strain rrp6, hits give low values 1.03 | S. cerevisiae deletion strains, locus YOR061W, strain CKA2, hits give low values 0.966 | S. cerevisiae deletion strains, locus YOR069W, strain VPS5, hits give low values 0.998 | S. cerevisiae deletion strains, locus YOR070C, strain gyp1, hits give low values 1.01 | S. cerevisiae deletion strains, locus YOR080W, strain dia2, hits give low values 0.998 | S. cerevisiae deletion strains, locus YOR083W, strain WHI5, hits give low values 1.01 | S. cerevisiae deletion strains, locus YOR106W, strain vam3, hits give low values 1 | S. cerevisiae deletion strains, locus YOR136W, strain idh2, hits give low values 0.979 | S. cerevisiae deletion strains, locus YOR144C, strain elg1, hits give low values 0.989 | S. cerevisiae deletion strains, locus YOR184W, strain ser1, hits give low values 0.967 | S. cerevisiae deletion strains, locus YOR231W, strain MKK1, hits give low values 0.984 | S. cerevisiae deletion strains, locus YOR265W, strain rbl2, hits give low values 1 | S. cerevisiae deletion strains, locus YOR270C, strain vph1, hits give low values 0.967 | S. cerevisiae deletion strains, locus YOR290C, strain snf2, hits give low values 1 | S. cerevisiae deletion strains, locus YOR316C, strain cot1, hits give low values 0.989 | S. cerevisiae deletion strains, locus YPL051W, strain arl3, hits give low values 1.02 | S. cerevisiae deletion strains, locus YPL078C, strain atp4, hits give low values 0.997 | S. cerevisiae deletion strains, locus YPL106C, strain sse1, hits give low values 1.02 | S. cerevisiae deletion strains, locus YPL240C, strain hsp82, hits give low values 1.01 | S. cerevisiae deletion strains, locus YPL256C, strain CLN2, hits give low values 0.944 | S. cerevisiae deletion strains, locus YPR119W, strain clb2, hits give low values 0.985 | S. cerevisiae deletion strains, locus YPR141C, strain kar3, hits give low values 0.986 | S. cerevisiae deletion strains, locus YPR163C, strain tif3, hits give low values 0.982 | S. cerevisiae deletion strains, locus YPR167C, strain met16, hits give low values 0.987 | S. cerevisiae deletion strains, strain wtn01, hits give low values 0.968 | S. cerevisiae strains, strain wild type, hits give low values 0.988
